# Source: article PMC11062922 (Nature Chemical Biology, 2023)
# Read-outs that look alike come from different tables or passages of the source.
# What was measured:
# NTRK1 = conditions: read-out: apparent Kd, n = 1
# NUAK2 = conditions: read-out: apparent Kd, n = 1
# [1] = compound concentrations:100 nM and 1000 nM (sheet 'Lestaurtinib' of Supplementary Table 1),run:Lestaurtinib_02765_R2,Plate:MR026
# [2] = compound concentrations:100 nM and 1000 nM (sheet 'Lestaurtinib' of Supplementary Table 1),run:Lestaurtinib_02766_R2,Plate:MR027
# [3] = compound concentrations:100 nM and 1000 nM (sheet 'Lestaurtinib' of Supplementary Table 1),run:Lestaurtinib_02768_R1,Plate:MR028
# [4] = compound concentrations:100 nM and 1000 nM (sheet 'Lestaurtinib' of Supplementary Table 1),run:Lestaurtinib_02768_R2,Plate:MR028
# [5] = compound concentrations:100 nM and 1000 nM (sheet 'Lestaurtinib' of Supplementary Table 1),run:Lestaurtinib_02795_R1,Plate:MR022
# [6] = compound concentrations:100 nM and 1000 nM (sheet 'Lestaurtinib' of Supplementary Table 1),run:Lestaurtinib_02795_R2,Plate:MR022
# [7] = compound concentrations:100 nM and 1000 nM (sheet 'Lestaurtinib' of Supplementary Table 1),run:Lestaurtinib_02802_R3,Plate:MR029
# [8] = compound concentrations:100 nM and 1000 nM (sheet 'Lestaurtinib' of Supplementary Table 1),run:Lestaurtinib_02896_R2,Plate:MR030
substance,measurement,setting,value
Lestaurtinib,potency estimated from few doses,"NTRK1; compound concentrations:100 nM and 1000 nM (sheet 'Lestaurtinib' of Supplementary Table 1),run:Lestaurtinib_02748_R2,Plate:MR024",951 nM
same,potency estimated from few doses,"NTRK1; compound concentrations:100 nM and 1000 nM (sheet 'Lestaurtinib' of Supplementary Table 1),run:Lestaurtinib_02752_R1,Plate:MR025",2130 nM
same,potency estimated from few doses,NTRK1; [1],528 nM
same,potency estimated from few doses,NTRK1; [2],1650 nM
same,potency estimated from few doses,"NTRK1; compound concentrations:100 nM and 1000 nM (sheet 'Lestaurtinib' of Supplementary Table 1),run:Lestaurtinib_02766_R3,Plate:MR027",1440 nM
same,potency estimated from few doses,NTRK1; [3],628 nM
same,potency estimated from few doses,NTRK1; [4],897 nM
same,potency estimated from few doses,NTRK1; [5],852 nM
same,potency estimated from few doses,NTRK1; [6],1240 nM
same,potency estimated from few doses,"NTRK1; compound concentrations:100 nM and 1000 nM (sheet 'Lestaurtinib' of Supplementary Table 1),run:Lestaurtinib_02802_R1,Plate:MR029",896 nM
same,potency estimated from few doses,NTRK1; [7],943 nM
same,potency estimated from few doses,NTRK1; [8],935 nM
same,potency estimated from few doses,"NTRK1; compound concentrations:100 nM and 1000 nM (sheet 'Lestaurtinib' of Supplementary Table 1),run:Lestaurtinib_03172_R1,Plate:MR031",1440 nM
same,potency estimated from few doses,"NTRK1; compound concentrations:100 nM and 1000 nM (sheet 'Lestaurtinib' of Supplementary Table 1),run:Lestaurtinib_03172_R2,Plate:MR031",662 nM
same,potency estimated from few doses,"NTRK1; compound concentrations:100 nM and 1000 nM (sheet 'Lestaurtinib' of Supplementary Table 1),run:Lestaurtinib_03260_R1,Plate:MR033",898 nM
same,potency estimated from few doses,"NTRK1; compound concentrations:100 nM and 1000 nM (sheet 'Lestaurtinib' of Supplementary Table 1),run:Lestaurtinib_03260_R2,Plate:MR033",635 nM
same,potency estimated from few doses,"NUAK2; compound concentrations:100 nM and 1000 nM (sheet 'Lestaurtinib' of Supplementary Table 1),run:Lestaurtinib_02339_R1,Plate:MR001",489 nM
same,potency estimated from few doses,"NUAK2; compound concentrations:100 nM and 1000 nM (sheet 'Lestaurtinib' of Supplementary Table 1),run:Lestaurtinib_02339_R2,Plate:MR001",23.7 nM
same,potency estimated from few doses,"NUAK2; compound concentrations:100 nM and 1000 nM (sheet 'Lestaurtinib' of Supplementary Table 1),run:Lestaurtinib_02339_R3,Plate:MR001",373 nM
same,potency estimated from few doses,"NUAK2; compound concentrations:100 nM and 1000 nM (sheet 'Lestaurtinib' of Supplementary Table 1),run:Lestaurtinib_02364_R3,Plate:MR002",260 nM
same,potency estimated from few doses,"NUAK2; compound concentrations:100 nM and 1000 nM (sheet 'Lestaurtinib' of Supplementary Table 1),run:Lestaurtinib_02367_R1,Plate:MR003",873 nM
same,potency estimated from few doses,"NUAK2; compound concentrations:100 nM and 1000 nM (sheet 'Lestaurtinib' of Supplementary Table 1),run:Lestaurtinib_02367_R2,Plate:MR003",382 nM
same,potency estimated from few doses,"NUAK2; compound concentrations:100 nM and 1000 nM (sheet 'Lestaurtinib' of Supplementary Table 1),run:Lestaurtinib_02381_R1,Plate:MR004",394 nM
same,potency estimated from few doses,"NUAK2; compound concentrations:100 nM and 1000 nM (sheet 'Lestaurtinib' of Supplementary Table 1),run:Lestaurtinib_02381_R2,Plate:MR004",113 nM
same,potency estimated from few doses,"NUAK2; compound concentrations:100 nM and 1000 nM (sheet 'Lestaurtinib' of Supplementary Table 1),run:Lestaurtinib_02407_R2,Plate:MR005",70.6 nM
same,potency estimated from few doses,"NUAK2; compound concentrations:100 nM and 1000 nM (sheet 'Lestaurtinib' of Supplementary Table 1),run:Lestaurtinib_02422_R1,Plate:MR006",77.8 nM
same,potency estimated from few doses,"NUAK2; compound concentrations:100 nM and 1000 nM (sheet 'Lestaurtinib' of Supplementary Table 1),run:Lestaurtinib_02422_R2,Plate:MR006",44.9 nM
same,potency estimated from few doses,"NUAK2; compound concentrations:100 nM and 1000 nM (sheet 'Lestaurtinib' of Supplementary Table 1),run:Lestaurtinib_02437_R1,Plate:MR007",140 nM
same,potency estimated from few doses,"NUAK2; compound concentrations:100 nM and 1000 nM (sheet 'Lestaurtinib' of Supplementary Table 1),run:Lestaurtinib_02438_R1,Plate:MR008",22.1 nM
same,potency estimated from few doses,"NUAK2; compound concentrations:100 nM and 1000 nM (sheet 'Lestaurtinib' of Supplementary Table 1),run:Lestaurtinib_02443_R1,Plate:MR009",70 nM
same,potency estimated from few doses,"NUAK2; compound concentrations:100 nM and 1000 nM (sheet 'Lestaurtinib' of Supplementary Table 1),run:Lestaurtinib_02443_R2,Plate:MR009",75.5 nM
same,potency estimated from few doses,"NUAK2; compound concentrations:100 nM and 1000 nM (sheet 'Lestaurtinib' of Supplementary Table 1),run:Lestaurtinib_02443_R3,Plate:MR009",696 nM
same,potency estimated from few doses,"NUAK2; compound concentrations:100 nM and 1000 nM (sheet 'Lestaurtinib' of Supplementary Table 1),run:Lestaurtinib_02473_R2,Plate:MR010",100 nM
same,potency estimated from few doses,"NUAK2; compound concentrations:100 nM and 1000 nM (sheet 'Lestaurtinib' of Supplementary Table 1),run:Lestaurtinib_02473_R3,Plate:MR010",53.1 nM
same,potency estimated from few doses,"NUAK2; compound concentrations:100 nM and 1000 nM (sheet 'Lestaurtinib' of Supplementary Table 1),run:Lestaurtinib_02482_R1,Plate:MR011",165 nM
same,potency estimated from few doses,"NUAK2; compound concentrations:100 nM and 1000 nM (sheet 'Lestaurtinib' of Supplementary Table 1),run:Lestaurtinib_02482_R2,Plate:MR011",98 nM
same,potency estimated from few doses,"NUAK2; compound concentrations:100 nM and 1000 nM (sheet 'Lestaurtinib' of Supplementary Table 1),run:Lestaurtinib_02482_R3,Plate:MR011",133 nM
same,potency estimated from few doses,"NUAK2; compound concentrations:100 nM and 1000 nM (sheet 'Lestaurtinib' of Supplementary Table 1),run:Lestaurtinib_02487_R1,Plate:MR012",87.5 nM
same,potency estimated from few doses,"NUAK2; compound concentrations:100 nM and 1000 nM (sheet 'Lestaurtinib' of Supplementary Table 1),run:Lestaurtinib_02487_R2,Plate:MR012",208 nM
same,potency estimated from few doses,"NUAK2; compound concentrations:100 nM and 1000 nM (sheet 'Lestaurtinib' of Supplementary Table 1),run:Lestaurtinib_02487_R3,Plate:MR012",85.6 nM
same,potency estimated from few doses,"NUAK2; compound concentrations:100 nM and 1000 nM (sheet 'Lestaurtinib' of Supplementary Table 1),run:Lestaurtinib_02496_R1,Plate:MR013",931 nM
same,potency estimated from few doses,"NUAK2; compound concentrations:100 nM and 1000 nM (sheet 'Lestaurtinib' of Supplementary Table 1),run:Lestaurtinib_02496_R3,Plate:MR013",50.7 nM
same,potency estimated from few doses,"NUAK2; compound concentrations:100 nM and 1000 nM (sheet 'Lestaurtinib' of Supplementary Table 1),run:Lestaurtinib_02566_R3,Plate:MR014",517 nM
same,potency estimated from few doses,"NUAK2; compound concentrations:100 nM and 1000 nM (sheet 'Lestaurtinib' of Supplementary Table 1),run:Lestaurtinib_02572_R1,Plate:MR015",368 nM
same,potency estimated from few doses,"NUAK2; compound concentrations:100 nM and 1000 nM (sheet 'Lestaurtinib' of Supplementary Table 1),run:Lestaurtinib_02572_R2,Plate:MR015",96.7 nM
same,potency estimated from few doses,"NUAK2; compound concentrations:100 nM and 1000 nM (sheet 'Lestaurtinib' of Supplementary Table 1),run:Lestaurtinib_02584_R1,Plate:MR017",207 nM
same,potency estimated from few doses,"NUAK2; compound concentrations:100 nM and 1000 nM (sheet 'Lestaurtinib' of Supplementary Table 1),run:Lestaurtinib_02584_R3,Plate:MR017",259 nM
same,potency estimated from few doses,"NUAK2; compound concentrations:100 nM and 1000 nM (sheet 'Lestaurtinib' of Supplementary Table 1),run:Lestaurtinib_02601_R3,Plate:MR018",396 nM
same,potency estimated from few doses,"NUAK2; compound concentrations:100 nM and 1000 nM (sheet 'Lestaurtinib' of Supplementary Table 1),run:Lestaurtinib_02606_R1,Plate:MR019",140 nM
same,potency estimated from few doses,"NUAK2; compound concentrations:100 nM and 1000 nM (sheet 'Lestaurtinib' of Supplementary Table 1),run:Lestaurtinib_02606_R2,Plate:MR019",121 nM
same,potency estimated from few doses,"NUAK2; compound concentrations:100 nM and 1000 nM (sheet 'Lestaurtinib' of Supplementary Table 1),run:Lestaurtinib_02606_R3,Plate:MR019",154 nM
same,potency estimated from few doses,"NUAK2; compound concentrations:100 nM and 1000 nM (sheet 'Lestaurtinib' of Supplementary Table 1),run:Lestaurtinib_02624_R1,Plate:MR020",92.2 nM
same,potency estimated from few doses,"NUAK2; compound concentrations:100 nM and 1000 nM (sheet 'Lestaurtinib' of Supplementary Table 1),run:Lestaurtinib_02624_R2,Plate:MR020",93.3 nM
same,potency estimated from few doses,"NUAK2; compound concentrations:100 nM and 1000 nM (sheet 'Lestaurtinib' of Supplementary Table 1),run:Lestaurtinib_02624_R3,Plate:MR020",72.9 nM
same,potency estimated from few doses,"NUAK2; compound concentrations:100 nM and 1000 nM (sheet 'Lestaurtinib' of Supplementary Table 1),run:Lestaurtinib_02741_R1,Plate:MR023",140 nM
same,potency estimated from few doses,"NUAK2; compound concentrations:100 nM and 1000 nM (sheet 'Lestaurtinib' of Supplementary Table 1),run:Lestaurtinib_02741_R2,Plate:MR023",124 nM
same,potency estimated from few doses,"NUAK2; compound concentrations:100 nM and 1000 nM (sheet 'Lestaurtinib' of Supplementary Table 1),run:Lestaurtinib_02741_R3,Plate:MR023",115 nM
same,potency estimated from few doses,"NUAK2; compound concentrations:100 nM and 1000 nM (sheet 'Lestaurtinib' of Supplementary Table 1),run:Lestaurtinib_02748_R3,Plate:MR024",59.8 nM
same,potency estimated from few doses,"NUAK2; compound concentrations:100 nM and 1000 nM (sheet 'Lestaurtinib' of Supplementary Table 1),run:Lestaurtinib_02752_R2,Plate:MR025",68.5 nM
same,potency estimated from few doses,"NUAK2; compound concentrations:100 nM and 1000 nM (sheet 'Lestaurtinib' of Supplementary Table 1),run:Lestaurtinib_02765_R1,Plate:MR026",298 nM
same,potency estimated from few doses,NUAK2; [1],316 nM
same,potency estimated from few doses,"NUAK2; compound concentrations:100 nM and 1000 nM (sheet 'Lestaurtinib' of Supplementary Table 1),run:Lestaurtinib_02765_R3,Plate:MR026",88.4 nM
same,potency estimated from few doses,NUAK2; [2],58.5 nM
same,potency estimated from few doses,NUAK2; [3],89.9 nM
same,potency estimated from few doses,NUAK2; [4],66.1 nM
same,potency estimated from few doses,"NUAK2; compound concentrations:100 nM and 1000 nM (sheet 'Lestaurtinib' of Supplementary Table 1),run:Lestaurtinib_02768_R3,Plate:MR028",146 nM
same,potency estimated from few doses,NUAK2; [5],93.4 nM
same,potency estimated from few doses,NUAK2; [6],95.4 nM
same,potency estimated from few doses,"NUAK2; compound concentrations:100 nM and 1000 nM (sheet 'Lestaurtinib' of Supplementary Table 1),run:Lestaurtinib_02795_R3,Plate:MR022",154 nM
same,potency estimated from few doses,"NUAK2; compound concentrations:100 nM and 1000 nM (sheet 'Lestaurtinib' of Supplementary Table 1),run:Lestaurtinib_02802_R2,Plate:MR029",79.5 nM
same,potency estimated from few doses,NUAK2; [7],69.5 nM
same,potency estimated from few doses,"NUAK2; compound concentrations:100 nM and 1000 nM (sheet 'Lestaurtinib' of Supplementary Table 1),run:Lestaurtinib_02896_R1,Plate:MR030",90.1 nM
same,potency estimated from few doses,NUAK2; [8],130 nM
